Our source for the activation (rescue from dofetilide block), less the hit threshold values is PubChem BioAssay AID1511 (Johns Hopkins Ion Channel Center, 2009).

Hit rate of the full screen: of about 310,000 compounds, about 1,600 (0.52%) were called active. Only a selection was taken, and actives are over-represented in it overall. Values without a mark were called inactive.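 Rule for the calls: active = activation above the mean of controls blocked by dofetilide plus 5 SD; inactive = the rest.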

In this assay the target is Voltage-gated inwardly rectifying potassium channel KCNH2 (Homo sapiens) (UniProt Q12809). Briefly: compounds relieving dofetilide block of hERG – cell-based, CHO-hERG, FluxOR thallium flux, dofetilide IC70, primary screen (AID 1511).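 Note: thallium influx through hERG after potassium depolarization seen as dye fluorescence rise.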 The conditions noted are these: dofetilide IC70 present, at 10 µM, active compounds read high.
Voltage-gated inwardly rectifying potassium channel KCNH2 (Homo sapiens), sequence (Q12809 whole entry, looked up): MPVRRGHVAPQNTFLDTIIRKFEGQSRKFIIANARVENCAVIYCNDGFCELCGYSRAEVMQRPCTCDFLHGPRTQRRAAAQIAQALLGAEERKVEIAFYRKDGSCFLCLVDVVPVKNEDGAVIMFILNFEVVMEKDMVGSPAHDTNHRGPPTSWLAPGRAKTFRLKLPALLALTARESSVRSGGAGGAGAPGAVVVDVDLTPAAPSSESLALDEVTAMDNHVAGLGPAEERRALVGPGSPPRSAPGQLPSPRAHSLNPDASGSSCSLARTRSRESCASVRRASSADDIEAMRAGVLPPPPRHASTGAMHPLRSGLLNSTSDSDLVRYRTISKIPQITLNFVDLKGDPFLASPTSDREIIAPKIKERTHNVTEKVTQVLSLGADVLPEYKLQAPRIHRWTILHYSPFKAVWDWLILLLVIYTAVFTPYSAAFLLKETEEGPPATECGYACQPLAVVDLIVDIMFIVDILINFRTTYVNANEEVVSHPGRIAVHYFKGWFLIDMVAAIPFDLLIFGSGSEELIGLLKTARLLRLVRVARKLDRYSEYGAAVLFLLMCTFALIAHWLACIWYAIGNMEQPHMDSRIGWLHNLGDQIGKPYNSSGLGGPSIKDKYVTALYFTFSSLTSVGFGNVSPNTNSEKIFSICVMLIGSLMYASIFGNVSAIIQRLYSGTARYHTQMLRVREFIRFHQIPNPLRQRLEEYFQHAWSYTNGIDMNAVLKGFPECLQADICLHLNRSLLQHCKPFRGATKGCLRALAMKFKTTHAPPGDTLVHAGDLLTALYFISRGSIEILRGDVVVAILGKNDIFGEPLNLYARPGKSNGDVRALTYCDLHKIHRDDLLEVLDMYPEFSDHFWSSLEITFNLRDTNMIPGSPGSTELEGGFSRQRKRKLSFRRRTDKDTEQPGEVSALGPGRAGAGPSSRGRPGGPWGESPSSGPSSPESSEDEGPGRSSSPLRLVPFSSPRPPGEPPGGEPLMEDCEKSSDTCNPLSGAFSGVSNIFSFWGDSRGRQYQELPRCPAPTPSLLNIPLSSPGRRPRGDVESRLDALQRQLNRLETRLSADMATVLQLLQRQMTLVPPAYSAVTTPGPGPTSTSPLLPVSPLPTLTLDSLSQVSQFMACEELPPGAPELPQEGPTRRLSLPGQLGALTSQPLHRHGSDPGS
For the compound `O=[N+]([O-])c1ccccc1S(=O)(=O)Nc1cccc2cccnc12`, the activation (rescue from dofetilide block), less the hit threshold was -0.19%. Under `Cc1cccc(Cn2cnc3c(N)c(C)c(C)cc32)c1` stands -4.77%; under `Cc1cccc(NC(=O)c2ccc([N+](=O)[O-])o2)c1`, -12.5%. To `CCN1CCc2nc(NC(=O)c3cc(F)c(F)cc3Cl)sc2C1` belongs 15.1% (active); to `Cc1cccc(C(=O)NCCCN(C)CCCNC(=O)c2cccc(C)c2)c1`, -3.82%. Consider `COc1ccc(CCNC(=O)CSCc2ccc(Br)cc2)cc1OC`, for which the activation (rescue from dofetilide block), less the hit threshold was -9.1%.

With `Cc1ccc(C(C)C)cc1OCC(=O)Nc1ccccc1N1CCCC1`, the activation (rescue from dofetilide block), less the hit threshold is -20.3%. Under `COCCCNC(=O)/C(C#N)=C/c1c(N2CCCCCC2)nc2ccccn2c1=O` stands -4.19%; under `CCOc1ccc2nc(/N=C/c3nc(-c4ccccc4)oc3O)sc2c1`, 17.1% (active); under `CCCCn1c(N)c(N(CCOC)C(=O)c2sc3ccccc3c2Cl)c(=O)[nH]c1=O`, -2.36%. For `C=CCC1=C/C(=C\c2c(N)n3nc(CC(=O)N4CCOCC4)sc3nc2=O)C=C(OC)C1=O`, the activation (rescue from dofetilide block), less the hit threshold was -8.72%. `O=P(O)(CP(=O)(c1ccccc1)c1ccccc1)c1ccccc1O`: the activation (rescue from dofetilide block), less the hit threshold is 6.37% (active). In the case of `CC(C)C(NC(=O)c1ccc(Cl)cc1)C(=O)O` (configuration not stated), the activation (rescue from dofetilide block), less the hit threshold is -8.13%. To `Cn1c(SCC(=O)N2CCOCC2)nnc1-c1ccc(NC(=O)c2ccccc2F)cc1` belongs 6.37% (active).

For `CCOC(=O)C(=CNc1cccc(C)n1)C(=O)OCC`, the activation (rescue from dofetilide block), less the hit threshold is 5.91% (active). To `Cc1cc(Cl)ccc1NNC(=O)c1snnc1C` belongs -9.34%. As for `CCOC(=O)c1cc(-c2ccc(Cl)s2)nc2c1c(C)nn2C`, the activation (rescue from dofetilide block), less the hit threshold is -9.55%. To `CCc1ccc(CN(C)C(=O)CCc2nnc(-c3ccc(-c4ccccc4)cc3)o2)nc1` belongs -22.3%; to `CCCCn1c(=S)[nH]c2ccccc2c1=O`, 7.08% (active); to `COc1cc(C(=O)Nn2c(O)c(C3=c4ccccc4=NC3=O)sc2=S)ccc1O`, -14.6%.

Regarding `CCCc1nc2sc3c(c2c(=O)n1NC(=O)CCCl)CCCC3`, the activation (rescue from dofetilide block), less the hit threshold is -1.21%.

Regarding `COc1cc(OC)c(NC(=O)C2CCCN2C(=O)OCc2ccccc2)cc1Cl` (configuration not stated), the activation (rescue from dofetilide block), less the hit threshold is -14.7%. `COC(=O)c1cccc(-n2[nH]nnc2=S)c1`: the activation (rescue from dofetilide block), less the hit threshold was -7.53%. Under `C=CCN1C(=O)C(Cc2ccc(OCC)cc2)SC1=Nc1ccc(C(=O)O)cc1` (configuration not stated) stands 5.1% (active). Under `c1ccc(NCc2cccc3ccccc23)nc1` stands -3.89%. Under `Cc1nn(C)cc1N1C(=O)c2cccc3c(N)ccc(c23)C1=O` stands -54.8%; under `O=C(CSc1nnc(-c2ccccc2O)o1)NC1CCCCC1`, -7.03%; under `CCOC(=O)C1=C(C)Nc2sc(C(=O)c3ccc(Br)cc3)c(N)c2C1c1ccc(C(=O)OC)cc1` (configuration not stated), -8.23%.

In the case of `Cc1cccc(S(=O)(=O)N2CN(CC3CCCO3)c3nc4ccccc4nc32)c1` (configuration not stated), the activation (rescue from dofetilide block), less the hit threshold is -10.3%.

Turning to `COCCCn1c(Cc2csc(Nc3cccc(Cl)c3)n2)nnc1SCC(=O)OC1CCCCC1`, the activation (rescue from dofetilide block), less the hit threshold was -9.88%. Under `COc1ccc(CNS(=O)(=O)c2cc(-c3cc(C)no3)ccc2C(C)C)cc1` stands -6.05%; under `CCOC(=O)N1CCN(C(=O)c2ccc(CN(c3ccc(C)c(C)c3)S(C)(=O)=O)cc2)CC1`, 4.64% (active); under `CCOc1cc(/C=N/Nc2cc(C)nc3ccc(C)cc23)ccc1O`, -14.3%. To `COc1ccc(C23NCCN2C(=O)c2ccccc23)cc1` (configuration not stated) belongs -7.58%; to `COc1cc(S(=O)(=O)N2CCOCC2)ccc1NC(=O)COc1ccc(N(C)S(=O)(=O)c2ccc(C)cc2)cc1`, -22.3%; to `Cc1nc(N2CCOCC2)sc1C(=O)NN`, 4.6% (active). To `CN(c1ccccc1)S(=O)(=O)c1ccc(Cl)c(C(=O)OCC(=O)N2CCOCC2)c1` belongs 4.51%; to `Cc1cccc(-c2nc3ccccc3c(=O)n2NC(=O)Cc2ccc(Cl)cc2)c1`, -2.81%; to `COc1ccc(CC(=O)N2N=C(C)CC2(O)C(F)(F)F)cc1` (configuration not stated), -4.8%.

For `Cc1ccc2nc(-c3ccncc3)cc(C(=O)Nc3ccc4c(c3)OCCO4)c2c1`, the activation (rescue from dofetilide block), less the hit threshold is 6.28% (active).

On to `O=S(=O)(Nc1ccc2nc(-c3ccco3)[nH]c2c1)c1ccccc1`, for which the activation (rescue from dofetilide block), less the hit threshold was -13.3%. In the case of `CC1(OC(=O)C2CCCC2)C(=O)C=C2C=C(c3ccc(C#N)cc3)OC=C2C1=O` (configuration not stated), the activation (rescue from dofetilide block), less the hit threshold was 7.34% (active). With `CCO[C@H]1OC(C(=O)O)=C[C@@H](C2CCCCC2)[C@@H]1CCCO`, the activation (rescue from dofetilide block), less the hit threshold is -4.25%.

As for `COc1ccc(N2CCN(c3ccc([N+](=O)[O-])nc3)CC2)cc1`, the activation (rescue from dofetilide block), less the hit threshold was 7.73% (active).

On to `O=C(C1CCCN1S(=O)(=O)c1ccc(Br)cc1)N1CCOCC1` (configuration not stated), for which the activation (rescue from dofetilide block), less the hit threshold is -0.78%.

On to `O=S(=O)(NCCCc1ccccc1)c1ccc(Br)cc1`, for which the activation (rescue from dofetilide block), less the hit threshold is -3.29%.

As for `Cc1ccc(N2C(=O)C3N=NN(CC(=O)N4N=C(c5cccc6ccccc56)CC4c4ccccc4)C3C2=O)cc1` (configuration not stated), the activation (rescue from dofetilide block), less the hit threshold was -4.02%.

With `Cn1cc(S(=O)(=O)N2CCN(c3ccc(F)cc3)CC2)c(=O)n(C)c1=O`, the activation (rescue from dofetilide block), less the hit threshold was -3.11%.

Turning to `CCc1nc2sc3c(Cl)ncnc3c2c2c1CCCC2`, the activation (rescue from dofetilide block), less the hit threshold was -13.4%. For the compound `Cc1cc(C)c2nc(NC(=O)C3CCCO3)sc2c1` (configuration not stated), the activation (rescue from dofetilide block), less the hit threshold was 5.12% (active). As for `Cc1onc(-c2ccc(Cl)cc2)c1-c1ccnn1S(=O)(=O)c1ccc(Cl)cc1`, the activation (rescue from dofetilide block), less the hit threshold is -7.23%. Under `CCc1cc2c(=O)c(-c3ccc(F)cc3)c(C(F)(F)F)oc2cc1OCC(=O)O` stands -11.1%.

With `COc1ccc(Cl)cc1C(=O)NNC(=S)NC1CCCC1`, the activation (rescue from dofetilide block), less the hit threshold was 5.84% (active). Under `Cc1ccc(NC(=O)CSc2nnc(CNC(=O)c3ccccc3F)o2)cc1Cl` stands -8.43%; under `CC1(C)Cc2cccc(OCC(=O)NCc3ccccc3)c2O1`, -7.06%.

On to `Cc1ccc(CNC(=O)CCNS(=O)(=O)c2cccc3nonc23)cc1`, for which the activation (rescue from dofetilide block), less the hit threshold was -9.61%. Consider `O=C1c2cccnc2C(=O)N1Cc1cccs1`, for which the activation (rescue from dofetilide block), less the hit threshold is -8.43%.

For `CCc1nnc(NC(=O)c2c(O)c3c([nH]c2=O)CCCC3)s1`, the activation (rescue from dofetilide block), less the hit threshold is -12.7%. Take `N=c1oc2ccccc2cc1C(=O)N/N=C/c1ccccc1`: the activation (rescue from dofetilide block), less the hit threshold is -8.66%. On to `CCCNC(=O)COc1coc(CN2CCN(Cc3ccccc3)CC2)cc1=O`, for which the activation (rescue from dofetilide block), less the hit threshold was -2.43%. `Oc1ccc2ccccc2c1N=Nc1nccs1`: the activation (rescue from dofetilide block), less the hit threshold was 29.7% (active). Turning to `COc1ccc(-c2cn(-c3ccc(OC)cc3)c(=S)[nH]2)cc1`, the activation (rescue from dofetilide block), less the hit threshold is -3.47%.

On to `Clc1cccc(N=C2NN=C(c3ccc4c(c3)OCCO4)CS2)c1`, for which the activation (rescue from dofetilide block), less the hit threshold is -12.5%. To `Cc1ccc(S(=O)(=O)Oc2ccc(/C=N/NC(=O)c3c(Cl)cnn3C)cc2)cc1` belongs -18.1%. Turning to `CCOc1ccc(N=C2NC(=O)S/C2=C\c2ccc(O)cc2)cc1`, the activation (rescue from dofetilide block), less the hit threshold was -4.52%.

Regarding `COc1ccc(CN2CCOC2=O)cc1OC`, the activation (rescue from dofetilide block), less the hit threshold was -6.78%. Under `COc1ccc(CN2CC[C@H]3C=CC[C@@H](C(=O)N4CCOCC4)[C@H]3C2=O)cc1OC` stands 5.8% (active); under `Cc1c(CN2CCC(CO)(CCOc3ccccc3)CC2)[nH]c2ccc(Cl)cc12`, -21.9%; under `Cc1cc(C)c(S(=O)(=O)c2ccccc2)c(OC(=O)c2c(F)cccc2Cl)n1`, 8.53% (active). Regarding `CCc1ccc(C2N3CC4([N+](=O)[O-])CN2CC([N+](=O)[O-])(C3)C4(C)C)cc1` (configuration not stated), the activation (rescue from dofetilide block), less the hit threshold was -4.31%. Turning to `CSc1cccc(NC(=O)CN2C(=O)COc3ccc(S(=O)(=O)N4CCOCC4)cc32)c1`, the activation (rescue from dofetilide block), less the hit threshold was -8.66%.

As for `CSc1cccc(NC(=S)N(C(C)C)C(C)c2ccccn2)c1` (configuration not stated), the activation (rescue from dofetilide block), less the hit threshold was -10.5%. Under `O=C(CSc1nnnn1C1CCCC1)Nc1ccc2c(c1)OCCO2` stands 6.54% (active). To `O=C(CCc1ccccc1)NCCc1cccs1` belongs -5.64%; to `COc1ccc2cc(C(=O)NCC3CCCO3)[nH]c2c1` (configuration not stated), -3.17%; to `CC1CCN(C(=S)NC2CC3CCC2C3)CC1` (configuration not stated), -8.02%.

Regarding `CC1CC(C)CN(C(=O)CSc2ccsc2[N+](=O)[O-])C1` (configuration not stated), the activation (rescue from dofetilide block), less the hit threshold was -2.19%. `O=C(N/N=C/c1cccnc1)c1cc2ccccc2cc1O`: the activation (rescue from dofetilide block), less the hit threshold is -0.07%. Regarding `COc1ccc(CNC(=O)[C@@H]2CC=C[C@@H]3CCN(C4CC4)C(=O)[C@@H]32)cc1`, the activation (rescue from dofetilide block), less the hit threshold was -7.13%.

With `Cc1nn(CC2CC2)c(=O)n1N(C)c1ncc(C(F)(F)F)cc1Cl`, the activation (rescue from dofetilide block), less the hit threshold is -8.88%. On to `Cc1ccc(NS(=O)(=O)c2ccc(C)c(NC(=O)COc3ccc4ccccc4c3)c2)c(C)c1`, for which the activation (rescue from dofetilide block), less the hit threshold was -12.4%.

For the compound `O=C1c2ccccc2C(=O)N1CCCc1nc(-c2ccccc2)no1`, the activation (rescue from dofetilide block), less the hit threshold is -6.67%. Take `CCCCOC(=O)NCN1C(=O)C2C3C=CC(C3)C2C1=O` (configuration not stated): the activation (rescue from dofetilide block), less the hit threshold is -3.35%.

`Cc1ccc2c(c1)N(CC(=O)N1CCC(C)CC1)C(=O)c1cccnc1O2`: the activation (rescue from dofetilide block), less the hit threshold is -4.18%.

For the compound `Cc1cc(=O)oc2c1c(C)nn2-c1ccc(Cl)cc1`, the activation (rescue from dofetilide block), less the hit threshold was -1.68%. Under `Cc1cc(OC(=O)c2c(Cl)cccc2Cl)nc(C)n1` stands -14.7%; under `Cc1cccc(NC(=O)c2ccc3ccccc3n2)n1`, -1.08%. Consider `COc1ccccc1N1CCN(c2ccc([N+](=O)[O-])nc2)CC1`, for which the activation (rescue from dofetilide block), less the hit threshold was -22%.

With `COc1ccc(CCNC(=O)NS(=O)(=O)c2ccc(C)cc2)cc1OC`, the activation (rescue from dofetilide block), less the hit threshold was 0.48%. Consider `C/C(CC(=O)Nc1ccc(Cl)cc1)=N\NC(=O)C(=O)NCCO`, for which the activation (rescue from dofetilide block), less the hit threshold is -8.82%.

Consider `Cc1cccc(NC(=O)NC(=S)NC(=O)c2ccccc2)c1`, for which the activation (rescue from dofetilide block), less the hit threshold was -0.76%. In the case of `CS(=O)(=O)N(Cc1nc2sc3c(c2c(=O)[nH]1)CCCC3)C1CCCCC1`, the activation (rescue from dofetilide block), less the hit threshold is -10.9%. To `O=C1CCN(CCCc2ccccc2)CCN1CCO` belongs 5.3% (active); to `CCC1OC(c2ccc([N+](=O)[O-])cc2)=Nc2ccccc21` (configuration not stated), -15.1%; to `Cc1cc(C)c2c(n1)sc1c(=O)n(-c3ccccc3)c(=O)[nH]c12`, -5.76%. Consider `O=P(O)(CP(=O)(c1ccccc1)c1ccccc1)c1ccccc1`, for which the activation (rescue from dofetilide block), less the hit threshold is -3.04%.

With `Cc1cc(C(=O)NCCc2ccc(Cl)cc2)c(C)o1`, the activation (rescue from dofetilide block), less the hit threshold was -9.03%.
